# Experimental data taken from PubChem BioAssay (Tox21).
# Activity calls are given as the source filed them. Calls come from the whole dose curve; as a rule, active = well fitted curve in the direction sought with a large enough effect in the repeat runs; inconclusive = weak or mixed curves; inactive = flat fitted curve, though single readings scatter.
# Assay: qHTS assay to test for compound auto fluorescence at 535 nm (green) in HEK293 cells (AID 720680)
# Conditions: green autofluorescence 485/535 nm; series mostly up to 91.3 µM; fluorescence, % of fluorescein: at the top concentration
# % is set by controls: 0 for no effect and ±100 for the full control effect.
Structure (SMILES),"fluorescence, % of fluorescein",outcome
CC(C)COC(=O)COc1ccc(Cl)cc1Cl,0.016% (inactive),–
O=c1[nH]c(=O)c2[nH]c(=O)[nH]c2[nH]1,–,inactive
NS(=O)(=O)c1cc2c(cc1Cl)NC(C(Cl)Cl)NS2(=O)=O (stereo not given),0.0129% [at 18.6 µM] (inactive),–
SCCSCCS,-0.09% (inactive),–
Cc1cc(C)cc([N+](=O)[O-])c1,0.0133% [at 95.7 µM] (inactive),–
CCCCOC(=O)C(C)OC(=O)CCC (stereo not given),-0.174% (inactive),–
CC1=NN(c2ccc(S(=O)(=O)O)cc2)C(=O)C1N=Nc1ccccc1 (stereo not given),-0.27% (inactive),–
O=C(O)c1ccccc1C(=O)Nc1ccc(S(=O)(=O)Nc2nccs2)cc1,0.0089% [at 46 µM] (inactive),–
FC(F)(F)/C(=N\OCC1OCCO1)c1ccc(Cl)cc1,-0.118% (inactive),–
Nc1ccc(/C=C/c2ccc(N)cc2S(=O)(=O)O)c(S(=O)(=O)O)c1,-0.129% [at 46 µM] (inactive),–
CCOC(=O)CC#N,0.002% (inactive),–
COc1cc(C=O)ccc1OC(=O)C(C)C,-0.0321% (inactive),–
CCCOC(=O)CCCCC(=O)OCCC,0.0308% (inactive),–
OC(CCN1CCCCC1)(c1ccccc1)c1ccccc1,-0.0507% [at 46 µM] (inactive),–
C[C@H]1O[C@H](O[C@H]2[C@H](O)[C@@H](O)[C@@H](O[C@H]3[C@H](O)[C@@H](O)[C@H](O)O[C@@H]3CO)O[C@@H]2CO)[C@H](O)[C@@H](O)[C@@H]1N[C@H]1C=C(CO)[C@@H](O)[C@H](O)[C@H]1O,0.0352% [at 46 µM] (inactive),–
O=S(=O)(O)CCO,-0.083% [at 95.7 µM] (inactive),–
NCCc1ccn[nH]1,-0.0168% [at 18.6 µM] (inactive),–
CCCCC(CC)C(=O)OC(C)C (stereo not given),0.0465% (inactive),–

Structure (SMILES),"fluorescence, % of fluorescein",outcome
CCC(=O)c1ccc(O)cc1,-0.0433% [at 46 µM] (inactive),–
CCCCCCCCC(=O)OCC,0.0554% (inactive),–
COc1cc2c3cc1Oc1cc(ccc1O)C[C@@H]1c4c(cc(OC)c(O)c4Oc4ccc(cc4)C[C@@H]3N(C)CC2)CC[N+]1(C)C,-0.0779% [at 46 µM] (inactive),–
CCCCC/C=C/CC(=O)OC,0.0652% (inactive),–
C=CCOc1cc(Cl)ccc1C(=O)NCCN(CC)CC,-0.0058% [at 46 µM] (inactive),–
CCCCCC1Nc2cc(C(F)(F)F)c(S(N)(=O)=O)cc2S(=O)(=O)N1 (stereo not given),0.0517% [at 46 µM] (inactive),–
C[Si]1(C)N[Si](C)(C)N[Si](C)(C)N1,-0.193% (inactive),–
Cc1oc(=O)oc1CN1CCN(c2cc3c(cc2F)c(=O)c(C(=O)O)c2n3C(C)S2)CC1 (stereo not given),0.0501% [at 46 µM] (inactive),–
CCc1nccnc1C,0.0156% (inactive),–
Cc1ccccc1C(=O)N1CC/C(=N\OS(=O)(=O)O)c2ccc(Cl)cc21,0.01% [at 46 µM] (inactive),–
COc1cc2c(Nc3ccc(Br)cc3F)ncnc2cc1OCC1CCN(C)CC1,-0.0275% [at 46 µM] (inactive),–
CO/N=C(/C(=O)N[C@@H]1C(=O)N2C(C(=O)O)=C(Cn3nnc(C)n3)CS[C@H]12)c1csc(N)n1,-0.199% [at 46 µM] (inactive),–
Cc1nc(C)nc(N2C[C@@H](C)N(c3ccnc([C@@H](C)O)n3)[C@@H](C)C2)n1,0.0592% [at 46 µM] (inactive),–
CC(=O)N(CC(O)CO)c1c(I)c(C(=O)NCC(O)CO)c(I)c(C(=O)NCC(O)CO)c1I (stereo not given),-0.0239% [at 46 µM] (inactive),–
O=C(COCCOCCOCC(=O)Nc1c(I)cc(I)c(C(=O)O)c1I)Nc1c(I)cc(I)c(C(=O)O)c1I,-0.0909% [at 46 µM] (inactive),–
C[C@@H]1C[C@H]2[C@@H]3C[C@H](F)C4=CC(=O)C=C[C@]4(C)[C@@]3(F)[C@@H](O)C[C@]2(C)[C@@]1(O)C(=O)CO,0.12% [at 18.6 µM] (inactive),–
C=C[Si](C)(C)O[Si](C)(C)C=C,-0.0013% (inactive),–

# Assay: qHTS assay to test for compound auto fluorescence at 460 nm (blue) in HEK293 cell free culture (AID 720681)
# Conditions: cell-free medium, autofluorescence 405/460 nm (blue); series mostly up to 91.3 µM; fluorescence, % of fluorescent control: at the top concentration
# Procedure, shortened: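 Blue fluorescence (Ex 405/Em 460 nm, triamterene-equivalent) was read immediately after pin transfer of compound or DMSO into medium (DMEM, 10% FBS) without cells.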
Structure (SMILES),"fluorescence, % of fluorescent control",outcome
CC(C)COC(=O)COc1ccc(Cl)cc1Cl,-0.151% (inactive),–
O=c1[nH]c(=O)c2[nH]c(=O)[nH]c2[nH]1,–,inactive
NS(=O)(=O)c1cc2c(cc1Cl)NC(C(Cl)Cl)NS2(=O)=O (stereo not given),-0.0271% [at 18.6 µM] (inactive),–
SCCSCCS,-0.299% (inactive),–
Cc1cc(C)cc([N+](=O)[O-])c1,0.0279% [at 95.7 µM] (inactive),–
CCCCOC(=O)C(C)OC(=O)CCC (stereo not given),0.0913% (inactive),–
CC1=NN(c2ccc(S(=O)(=O)O)cc2)C(=O)C1N=Nc1ccccc1 (stereo not given),-0.888% (inactive),–
O=C(O)c1ccccc1C(=O)Nc1ccc(S(=O)(=O)Nc2nccs2)cc1,0.242% [at 46 µM] (inactive),–
FC(F)(F)/C(=N\OCC1OCCO1)c1ccc(Cl)cc1,-0.0091% (inactive),–
Nc1ccc(/C=C/c2ccc(N)cc2S(=O)(=O)O)c(S(=O)(=O)O)c1,7.69% [at 46 µM] (inactive),–
CCOC(=O)CC#N,-0.0585% (inactive),–
COc1cc(C=O)ccc1OC(=O)C(C)C,0.0835% (inactive),–
CCCOC(=O)CCCCC(=O)OCCC,0.205% (inactive),–
OC(CCN1CCCCC1)(c1ccccc1)c1ccccc1,0.128% [at 46 µM] (inactive),–
C[C@H]1O[C@H](O[C@H]2[C@H](O)[C@@H](O)[C@@H](O[C@H]3[C@H](O)[C@@H](O)[C@H](O)O[C@@H]3CO)O[C@@H]2CO)[C@H](O)[C@@H](O)[C@@H]1N[C@H]1C=C(CO)[C@@H](O)[C@H](O)[C@H]1O,-0.0786% [at 46 µM] (inactive),–
O=S(=O)(O)CCO,0.0966% [at 95.7 µM] (inactive),–
NCCc1ccn[nH]1,-0.0158% [at 18.6 µM] (inactive),–
CCCCC(CC)C(=O)OC(C)C (stereo not given),0.106% (inactive),–

Structure (SMILES),"fluorescence, % of fluorescent control",outcome
CCC(=O)c1ccc(O)cc1,-0.0227% [at 46 µM] (inactive),–
CCCCCCCCC(=O)OCC,-0.0309% (inactive),–
COc1cc2c3cc1Oc1cc(ccc1O)C[C@@H]1c4c(cc(OC)c(O)c4Oc4ccc(cc4)C[C@@H]3N(C)CC2)CC[N+]1(C)C,-0.109% [at 46 µM] (inactive),–
CCCCC/C=C/CC(=O)OC,0.0958% (inactive),–
C=CCOc1cc(Cl)ccc1C(=O)NCCN(CC)CC,-0.0081% [at 46 µM] (inactive),–
CCCCCC1Nc2cc(C(F)(F)F)c(S(N)(=O)=O)cc2S(=O)(=O)N1 (stereo not given),0.342% [at 46 µM] (inactive),–
C[Si]1(C)N[Si](C)(C)N[Si](C)(C)N1,-0.292% (inactive),–
Cc1oc(=O)oc1CN1CCN(c2cc3c(cc2F)c(=O)c(C(=O)O)c2n3C(C)S2)CC1 (stereo not given),-0.0235% [at 46 µM] (inactive),–
CCc1nccnc1C,0.153% (inactive),–
Cc1ccccc1C(=O)N1CC/C(=N\OS(=O)(=O)O)c2ccc(Cl)cc21,-0.0321% [at 46 µM] (inactive),–
COc1cc2c(Nc3ccc(Br)cc3F)ncnc2cc1OCC1CCN(C)CC1,0.161% [at 46 µM] (inactive),–
CO/N=C(/C(=O)N[C@@H]1C(=O)N2C(C(=O)O)=C(Cn3nnc(C)n3)CS[C@H]12)c1csc(N)n1,-0.126% [at 46 µM] (inactive),–
Cc1nc(C)nc(N2C[C@@H](C)N(c3ccnc([C@@H](C)O)n3)[C@@H](C)C2)n1,-0.058% [at 46 µM] (inactive),–
CC(=O)N(CC(O)CO)c1c(I)c(C(=O)NCC(O)CO)c(I)c(C(=O)NCC(O)CO)c1I (stereo not given),0.0345% [at 46 µM] (inactive),–
O=C(COCCOCCOCC(=O)Nc1c(I)cc(I)c(C(=O)O)c1I)Nc1c(I)cc(I)c(C(=O)O)c1I,-0.058% [at 46 µM] (inactive),–
C[C@@H]1C[C@H]2[C@@H]3C[C@H](F)C4=CC(=O)C=C[C@]4(C)[C@@]3(F)[C@@H](O)C[C@]2(C)[C@@]1(O)C(=O)CO,-0.0209% [at 18.6 µM] (inactive),–
C=C[Si](C)(C)O[Si](C)(C)C=C,0.01% (inactive),–
